Measurements taken from PubChem BioAssay (EPA / NIEHS).
Calls of active or inactive are those of the source. The calls were made as follows: active = hit-call score of the fitted dose curve at least 0.9, where 1 is the maximum; inactive = score below 0.9.

Legend:
[1] = read-out: Matrix Metallopeptidase 1 (MMP1), MMP1 (gene 4312); experiment: BSK_BE3C_MMP1: BioMAP Diversity Plus: BE3C Assay for Matrix Metallopeptidase 1 (MMP1) Biomarker Activity (AID 2283024); conditions: primary human bronchial epithelial cells; actives raise or lower the signal
Method in brief: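 ELISA measurement of MMP-1 after 24 h compound exposure of primary human bronchial epithelial cells. Changes in either direction fitted relative to DMSO; parallel SRB staining checked overt cytotoxicity.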

[2] = BSK_3C_Vis: BioMAP Diversity Plus: 3C Assay for Morphology Visualization (AID 2283025); conditions: primary human endothelial cells (HUVEC);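 also: fitted both ways so gain or loss versus DMSO counts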;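 as to AC50: light microscopy image of cell morphology used as background control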
Method in brief: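 Light-microscopy visualization of HUVEC cultures at 24 h post-treatment, with DMSO as baseline for bidirectional fitting.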

[3] = read-out: Pselectin, SELP (gene 6403); experiment: BSK_4H_Pselectin: BioMAP Diversity Plus: 4H Assay for Pselectin Biomarker Activity (AID 2283026); conditions: primary human endothelial cells (HUVEC); actives raise or lower the signal
Method in brief: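 ELISA of surface P-selectin on HUVEC, 24 h after dosing, with parallel SRB staining (0.1% after 10% TCA fixation, 560 nm) for overt cytotoxicity. Activity fitted in both directions relative to DMSO.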

[4] = BSK_4H_SRB: Viability Assessment in the BioMAP Diversity Plus: 4H Assay (AID 2283027); conditions: primary human endothelial cells (HUVEC);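 also: cells exposed to compound for 24 h before staining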
Method in brief: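 Cytotoxicity readout: sulforhodamine B (0.1%) staining of total protein after 10% TCA fixation, measured at 560 nm in human umbilical vein endothelium at 24 h. DMSO set the baseline; fitting was bidirectional.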

[5] = BSK_BE3C_SRB: Viability Assessment in the BioMAP Diversity Plus: BE3C Assay (AID 2283028); conditions: primary human bronchial epithelial cells
Method in brief: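 Human bronchial epithelial primary cells in confluent culture, 24 h after chemical dosing; total protein by 0.1% SRB staining after 10% TCA fixation, read at 560 nm. Bidirectional fitting versus DMSO baseline.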

[6] = read-out: Thrombomodulin, THBD (gene 7056); experiment: BSK_3C_Thrombomodulin: BioMAP Diversity Plus: 3C Assay for Thrombomodulin Biomarker Activity (AID 2283029); conditions: primary human endothelial cells (HUVEC); actives raise or lower the signal
Method in brief: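 ELISA measurement of thrombomodulin on HUVEC surface 24 h after chemical dosing; activity fitted in both directions relative to DMSO vehicle.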

[7] = read-out: Urokinase-type plasminogen activator receptor (uPAR), PLAUR (gene 5329); experiment: BSK_4H_uPAR: BioMAP Diversity Plus: 4H Assay for Urokinase-type plasminogen activator receptor (uPAR) Biomarker Activity (AID 2283030); conditions: primary human endothelial cells (HUVEC); actives raise or lower the signal
Method in brief: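 Human umbilical vein endothelial cells in the 4H system, 24 h after chemical dosing. Cell-surface uPAR measured by ELISA, fitted in both directions versus DMSO; cytotoxicity checked by SRB total protein in parallel cultures.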

[8] = read-out: Vascular endothelial growth factor receptor 2 (Homo sapiens) (UniProt P35968); experiment: BSK_4H_VEGFRII: BioMAP Diversity Plus: 4H Assay for Vascular endothelial growth factor receptor 2 (VEGFR2) Biomarker Activity (AID 2283031); conditions: primary human endothelial cells (HUVEC); actives raise or lower the signal
Method in brief: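 Primary human umbilical vein endothelial cells (4H system), 24 h exposure; cell-surface VEGFR2 measured by ELISA. Bidirectional fitting versus DMSO; cytotoxicity checked in parallel by SRB total-protein staining.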

[9] = read-out: Human Leukocyte Antigen - DR isotype (HLADR), HLA-DRA (gene 3122); experiment: BSK_BE3C_HLADR: BioMAP Diversity Plus: BE3C Assay for Human Leukocyte Antigen - DR isotype (HLADR) Biomarker Activity (AID 2283032); conditions: primary human bronchial epithelial cells; actives raise or lower the signal
Method in brief: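 Cell-surface HLA-DR ELISA readout at 24 h after dosing in the BE3C primary human lung bronchial epithelial system; gain or loss of signal against DMSO, with parallel sulforhodamine B staining of total protein for overt cytotoxicity.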

[10] = read-out: Vascular cell adhesion molecule 1 (VCAM1), VCAM1 (gene 7412); experiment: BSK_4H_VCAM1: BioMAP Diversity Plus: 4H Assay for Vascular cell adhesion molecule 1 (VCAM1) Biomarker Activity (AID 2283033); conditions: primary human endothelial cells (HUVEC); actives raise or lower the signal
Method in brief: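 VCAM-1 ELISA read 24 h after chemical dosing of HUVEC in the BioMAP 4H system, with gain or loss of signal fitted relative to DMSO. Parallel SRB staining (560 nm) checked overt cytotoxicity.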

[11] = read-out: Interferon-gamma inducible Protein 10 (IP10), CXCL10 (gene 3627); experiment: BSK_BE3C_IP10: BioMAP Diversity Plus: BE3C Assay for Interferon-gamma inducible Protein 10 (IP10) Biomarker Activity (AID 2283034); conditions: primary human bronchial epithelial cells; actives raise or lower the signal
Method in brief: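 IP-10 quantified by ELISA in human primary bronchial epithelial cell cultures at 24 hours post-dosing. Gain or loss of signal fitted relative to DMSO; parallel SRB staining assessed overt cytotoxicity.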

[12] = read-out: Monokine induced gamma interferon (MIG), CXCL9 (gene 4283); experiment: BSK_BE3C_MIG: BioMAP Diversity Plus: BE3C Assay for Monokine induced gamma interferon (MIG) Biomarker Activity (AID 2283035); conditions: primary human bronchial epithelial cells; actives raise or lower the signal
Method in brief: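 hu bronchial epithelial 1° cells, 24 h cpd; MIG by ELISA; bidirectional fit, DMSO = baseline.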

[13] = read-out: Transforming growth factor beta 1 (TGFb1), TGFB1 (gene 7040); experiment: BSK_BE3C_TGFb1: BioMAP Diversity Plus: BE3C Assay for Transforming growth factor beta 1 (TGFb1) Biomarker Activity (AID 2283036;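 also: TGF-b1 protein level measured by ELISA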); conditions: primary human bronchial epithelial cells; actives raise or lower the signal
Method in brief: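 ELISA readout of TGF-b1 from human lung bronchial epithelial primary cells, taken 24 h post-treatment. Gain or loss of signal fitted relative to DMSO baseline, with parallel SRB staining for overt cytotoxicity.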

[14] = read-out: Plasminogen activator inhibitor-1 (PAI1), SERPINE1 (gene 5054); experiment: BSK_BE3C_PAI1: BioMAP Diversity Plus: BE3C Assay for Plasminogen activator inhibitor-1 (PAI1) Biomarker Activity (AID 2283037); conditions: primary human bronchial epithelial cells; actives raise or lower the signal
Method in brief: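 PAI-1 was measured by ELISA in human primary bronchial epithelial cultures 24 h after chemical dosing, with cytotoxicity checked by SRB total-protein staining in parallel cultures. Activity was fitted in both directions relative to DMSO.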

[15] = read-out: urokinase plasminogen activator (uPA), PLAU (gene 5328); experiment: BSK_BE3C_uPA: BioMAP Diversity Plus: BE3C Assay for urokinase plasminogen activator (uPA) Biomarker Activity (AID 2283038); conditions: primary human bronchial epithelial cells; actives raise or lower the signal;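 also: uPA protein level quantified by ELISA in cell cultures; uPA read one day after compound addition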
Method in brief: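 Primary human bronchial epithelial cells, uPA measured by ELISA 24 h after dosing. Bidirectional change relative to DMSO; cytotoxicity checked in parallel cultures by sulforhodamine B total-protein staining.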

[16] = read-out: Urokinase-type plasminogen activator receptor (uPAR), PLAUR (gene 5329); experiment: BSK_BE3C_uPAR: BioMAP Diversity Plus: BE3C Assay for Urokinase-type plasminogen activator receptor (uPAR) Biomarker Activity (AID 2283039); conditions: primary human bronchial epithelial cells; actives raise or lower the signal;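 also: cells exposed to compound for one day before measurement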
Method in brief: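 uPAR levels were measured by ELISA after 24 h compound treatment of primary human bronchial epithelial cells, fitted in both directions relative to DMSO. Parallel SRB staining served as the cytotoxicity read-out.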

[17] = read-out: Interleukin-6 (IL6), IL6 (gene 3569); experiment: BSK_CASM3C_IL6: BioMAP Diversity Plus: CASM3C Assay for Interleukin-6 (IL6) Biomarker Activity for (AID 2283040); conditions: primary human coronary artery smooth muscle cells; actives raise or lower the signal
[18] = read-out: Tissue plasminogen activator (tPA), PLAT (gene 5327); experiment: BSK_BE3C_tPA: BioMAP Diversity Plus: BE3C Assay for Tissue plasminogen activator (tPA) Biomarker Activity (AID 2283041); conditions: primary human bronchial epithelial cells; actives raise or lower the signal;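 also: tPA level quantified by ELISA one day after compound addition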
Method in brief: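 tPA measured by ELISA 24 h after dosing human primary bronchial epithelial cells (BE3C system). Changes in either direction were fitted against DMSO. Parallel cultures were stained with SRB to flag overt cytotoxicity.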

[19] = read-out: Interleukin-8 (IL8), CXCL8 (gene 3576); experiment: BSK_CASM3C_IL8: BioMAP Diversity Plus: CASM3C Assay for Interleukin-8 (IL8) Biomarker Activity (AID 2283042); conditions: primary human coronary artery smooth muscle cells; actives raise or lower the signal;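 also: IL-8 protein level quantified by ELISA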
[20] = BSK_3C_SRB: Viability Assessment in the BioMAP Diversity Plus: 3C Assay (AID 2283023); conditions: primary human endothelial cells (HUVEC);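 also: fitted both ways against DMSO so a hit may be signal rise or drop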
Method in brief: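 Human umbilical vein endothelial cells in the 3C system, treated 24 h. Total protein measured by 0.1% sulforhodamine B staining after 10% TCA fixation, read at 560 nm; bidirectional fit versus DMSO.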

Measured: AC50

C1=CCCC=CCCC=CCC1
not listed: [20]
inactive: all other assays above

CN(C)c1ccc(N=NS(=O)(=O)O)cc1
active: [10] 8.31 µM
inactive: all other assays above

O=C(O)c1cccc(N(Cc2cccnc2)c2ccc(OC(F)F)c(OC(F)F)c2)c1
active: [3] 2.44 µM | [11] 32.8 µM | [14] 31.3 µM
not listed: [20]
inactive: all other assays above

COC(=O)c1c(Cl)c(Cl)c(C(=O)OC)c(Cl)c1Cl
active: [2] 39 µM
not listed: [20]
inactive: all other assays above

Nc1cccc(N)c1
not listed: [20]
inactive: all other assays above

CC(=O)c1ccc2c(c1)[C@H](NC(=O)c1ccc(F)cc1)[C@@H](O)C(C)(C)O2
inactive: all assays above

CC(C)CCO
not listed: [8]
inactive: all other assays above
